In PubChem BioAssay (EPA / NIEHS):
The source made the active and inactive calls. Rule for the calls: active = hit-call score of the fitted dose curve at least 0.9, where 1 is the maximum; inactive = score below 0.9.

Read-out: Cytochrome P450 (CYP24A1), CYP24A1 (gene 1591)
Test: LTEA_HepaRG_CYP24A1: Life Technologies and Expression Analysis (LTEA) Assay for Cytochrome P450 (CYP24A1) using HepaRG (AID 2283478)
Conditions: mRNA level, 48 h; actives raise or lower the signal
Outline: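 Differentiated HepaRG cells, pre-cultured 48 h, were exposed in duplicate for 48 h in serum-free induction medium to 8 half-log concentrations (top 100 uM, 0.5% DMSO). CYP24A1 mRNA was quantified by TaqMan qRT-PCR, normalized to ACTB/GAPDH/POLR2A, fitted bidirectionally versus DMSO.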

Compound	outcome
CC(=O)S[C@H](C(=O)N[C@H]1Cc2ccccc2[C@H]2CCC[C@@H](C(=O)O)N2C1=O)C(C)C	inactive
CC(=O)OCC(COC(C)=O)OC(C)=O	inactive
O=C1O[C@H]([C@H](O)CO)C(O)=C1O	inactive
CC(=O)OC1CC(C)OC(C)O1 (configuration not stated)	inactive

Read-out: Cytochrome P450 (CYP1A2), CYP1A2 (gene 1544)
Test: LTEA_HepaRG_CYP1A2: Life Technologies and Expression Analysis (LTEA) Assay for Cytochrome P450 (CYP1A2) using HepaRG (AID 2283479)
Conditions: mRNA level, 48 h; actives raise or lower the signal
Outline: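 Differentiated human HepaRG cells in serum-free induction medium were exposed in duplicate for 48 h to 8-point half-log concentrations up to 100 uM in 0.5% DMSO. CYP1A2 mRNA measured by qRT-PCR, normalized to ACTB, GAPDH, POLR2A; bidirectional fit vs DMSO.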

Compound	outcome	AC50
c1ccc2occc2c1	inactive	
NC(=Nc1ccccc1)Nc1ccccc1		50 µM (active)
NCCOCCOCCN	inactive	
Oc1ccccc1O	inactive	
Cc1cc(SC2=C(O)C[C@@](CCc3ccc(N)cc3)(C(C)C)OC2=O)c(C(C)(C)C)cc1CO		0.572 µM (active)
CCCCC(CC)CO (configuration not stated)		50 µM (active)
Cc1cn([C@H]2C=C[C@@H](CO)O2)c(=O)[nH]c1=O	inactive	
CSc1ccc(Oc2ccc(S(N)(=O)=O)cc2CN(C)C)cc1C		50 µM (active)
N[C@@H](Cc1c[nH]c2ccccc12)C(=O)O		14.4 µM (active)
O=C1CCCCC1	inactive	
Cc1cc(Cc2ccc(N)c(C)c2)ccc1N		50 µM (active)
CCCCCCCCCCCCCCOS(=O)(=O)O	inactive	
O=C1O[C@H]([C@H](O)CO)C(O)=C1O	inactive	

Read-out: cysteine-aspartic acid protease (CASP8), CASP8 (gene 841)
Test: LTEA_HepaRG_CASP8: Life Technologies and Expression Analysis (LTEA) Assay for cysteine-aspartic acid protease (CASP8) using HepaRG (AID 2283480)
Conditions: mRNA level, 48 h; actives raise or lower the signal
Outline: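 HepaRG, 48 h exposure, duplicate wells; 8 conc, half-log from 100 uM, 0.5% DMSO. Serum-free induction medium. CASP8 mRNA by TaqMan qRT-PCR, norm. ACTB/GAPDH/POLR2A; gain/loss fitted vs DMSO.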

Compound	AC50	outcome
CN(C)CCCN1c2ccccc2Sc2ccc(Cl)cc21	94.5 µM (active)	
c1ccc2occc2c1		inactive
NC(=Nc1ccccc1)Nc1ccccc1		inactive
CCN(CC)CCOc1ccc(C(=C(Cl)c2ccccc2)c2ccccc2)cc1		inactive
NCCOCCOCCN		inactive
Oc1ccccc1O		inactive
CCc1nc(N)nc(N)c1-c1ccc(Cl)cc1		inactive
Cc1cc(SC2=C(O)C[C@@](CCc3ccc(N)cc3)(C(C)C)OC2=O)c(C(C)(C)C)cc1CO		inactive
CCCCC(CC)CO (configuration not stated)		inactive
Nc1nc(Cl)nc2c1ncn2[C@H]1C[C@H](O)[C@@H](CO)O1		inactive
O=C(O)CC(O)(CC(=O)O)C(=O)O		inactive
O=C(NS(=O)(=O)/C=C/c1cccs1)c1ccc(F)cc1Br		inactive
CC(COCC(C)OC(=O)c1ccccc1)OC(=O)c1ccccc1 (configuration not stated)		inactive
Cc1cn([C@H]2C=C[C@@H](CO)O2)c(=O)[nH]c1=O		inactive
C#CC(O)C(CC)CCCC (configuration not stated)		inactive
CSc1ccc(Oc2ccc(S(N)(=O)=O)cc2CN(C)C)cc1C		inactive
CCCCOC(=O)CCCCC(=O)OCCCC		inactive
N[C@@H](Cc1c[nH]c2ccccc12)C(=O)O		inactive
CCCCC(CC)COP(=O)(OCC(CC)CCCC)OCC(CC)CCCC (configuration not stated)		inactive
CC(N)=O		inactive
O=C1CCCCC1		inactive
O=NO		inactive
Cc1cc(Cc2ccc(N)c(C)c2)ccc1N		inactive
CCCCCCCCCCCCCCOS(=O)(=O)O		inactive
Nc1nc(=S)c2[nH]cnc2[nH]1		inactive
COc1ccc(OC(F)(F)F)cc1CN[C@H]1CCCN[C@H]1c1ccccc1		inactive
CC(=O)S[C@H](C(=O)N[C@H]1Cc2ccccc2[C@H]2CCC[C@@H](C(=O)O)N2C1=O)C(C)C		inactive
CC(=O)OCC(COC(C)=O)OC(C)=O		inactive
O=C1O[C@H]([C@H](O)CO)C(O)=C1O		inactive
CC(=O)OC1CC(C)OC(C)O1 (configuration not stated)		inactive

Read-out: Cytochrome P450 (CYP2B6), CYP2B6 (gene 1555)
Test: LTEA_HepaRG_CYP2B6: Life Technologies and Expression Analysis (LTEA) Assay for Cytochrome P450 (CYP2B6) using HepaRG (AID 2283481)
Conditions: mRNA level, 48 h; actives raise or lower the signal
Outline: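 Differentiated HepaRG cells, serum-free induction medium, exposed 48 h in duplicate to 8-point half-log concentrations from 100 uM in 0.5% DMSO. CYP2B6 mRNA by qRT-PCR, normalized to ACTB, GAPDH, POLR2A; bidirectional fit versus DMSO.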

Compound	AC50	outcome
CN(C)CCCN1c2ccccc2Sc2ccc(Cl)cc21	2.21 µM (active)	
c1ccc2occc2c1	5.44 µM (active)	
NC(=Nc1ccccc1)Nc1ccccc1		inactive
CCN(CC)CCOc1ccc(C(=C(Cl)c2ccccc2)c2ccccc2)cc1	3.32 µM (active)	
NCCOCCOCCN		inactive
Oc1ccccc1O		inactive
CCc1nc(N)nc(N)c1-c1ccc(Cl)cc1	82.3 µM (active)	
Cc1cc(SC2=C(O)C[C@@](CCc3ccc(N)cc3)(C(C)C)OC2=O)c(C(C)(C)C)cc1CO	2.89 µM (active)	
CCCCC(CC)CO (configuration not stated)		inactive
Nc1nc(Cl)nc2c1ncn2[C@H]1C[C@H](O)[C@@H](CO)O1	1.22 µM (active)	
O=C(O)CC(O)(CC(=O)O)C(=O)O		inactive
O=C(NS(=O)(=O)/C=C/c1cccs1)c1ccc(F)cc1Br		inactive
CC(COCC(C)OC(=O)c1ccccc1)OC(=O)c1ccccc1 (configuration not stated)		inactive
Cc1cn([C@H]2C=C[C@@H](CO)O2)c(=O)[nH]c1=O	10.3 µM (active)	
C#CC(O)C(CC)CCCC (configuration not stated)	24.4 µM (active)	
CSc1ccc(Oc2ccc(S(N)(=O)=O)cc2CN(C)C)cc1C	12.1 µM (active)	
CCCCOC(=O)CCCCC(=O)OCCCC		inactive
N[C@@H](Cc1c[nH]c2ccccc12)C(=O)O		inactive
CCCCC(CC)COP(=O)(OCC(CC)CCCC)OCC(CC)CCCC (configuration not stated)	8.38 µM (active)	
CC(N)=O		inactive
O=C1CCCCC1		inactive
O=NO		inactive
Cc1cc(Cc2ccc(N)c(C)c2)ccc1N	0.823 µM (active)	
CCCCCCCCCCCCCCOS(=O)(=O)O	85.6 µM (active)	
Nc1nc(=S)c2[nH]cnc2[nH]1	5.84 µM (active)	
COc1ccc(OC(F)(F)F)cc1CN[C@H]1CCCN[C@H]1c1ccccc1	86.1 µM (active)	
CC(=O)S[C@H](C(=O)N[C@H]1Cc2ccccc2[C@H]2CCC[C@@H](C(=O)O)N2C1=O)C(C)C		inactive
CC(=O)OCC(COC(C)=O)OC(C)=O		inactive
O=C1O[C@H]([C@H](O)CO)C(O)=C1O		inactive
CC(=O)OC1CC(C)OC(C)O1 (configuration not stated)		inactive
